Measured values: publication PMC4336329 (PLoS ONE, 2015)
The campaign covered roughly 310,000 compounds. About 14,000 (4.5%) showed an effect of 50% or more. The effect is printed as a negative number. The sample as a whole holds a higher share of strong results than the screen did.

These molecules were tested against human ether-à-go-go-related gene (hERG) potassium channel (human, UniProt Q12809) (assay: primary screen, population patch clamp on CHO cells stably expressing hERG; higher = less effect of the substance).
human ether-à-go-go-related gene (hERG) potassium channel, sequence (Q12809 whole entry, looked up): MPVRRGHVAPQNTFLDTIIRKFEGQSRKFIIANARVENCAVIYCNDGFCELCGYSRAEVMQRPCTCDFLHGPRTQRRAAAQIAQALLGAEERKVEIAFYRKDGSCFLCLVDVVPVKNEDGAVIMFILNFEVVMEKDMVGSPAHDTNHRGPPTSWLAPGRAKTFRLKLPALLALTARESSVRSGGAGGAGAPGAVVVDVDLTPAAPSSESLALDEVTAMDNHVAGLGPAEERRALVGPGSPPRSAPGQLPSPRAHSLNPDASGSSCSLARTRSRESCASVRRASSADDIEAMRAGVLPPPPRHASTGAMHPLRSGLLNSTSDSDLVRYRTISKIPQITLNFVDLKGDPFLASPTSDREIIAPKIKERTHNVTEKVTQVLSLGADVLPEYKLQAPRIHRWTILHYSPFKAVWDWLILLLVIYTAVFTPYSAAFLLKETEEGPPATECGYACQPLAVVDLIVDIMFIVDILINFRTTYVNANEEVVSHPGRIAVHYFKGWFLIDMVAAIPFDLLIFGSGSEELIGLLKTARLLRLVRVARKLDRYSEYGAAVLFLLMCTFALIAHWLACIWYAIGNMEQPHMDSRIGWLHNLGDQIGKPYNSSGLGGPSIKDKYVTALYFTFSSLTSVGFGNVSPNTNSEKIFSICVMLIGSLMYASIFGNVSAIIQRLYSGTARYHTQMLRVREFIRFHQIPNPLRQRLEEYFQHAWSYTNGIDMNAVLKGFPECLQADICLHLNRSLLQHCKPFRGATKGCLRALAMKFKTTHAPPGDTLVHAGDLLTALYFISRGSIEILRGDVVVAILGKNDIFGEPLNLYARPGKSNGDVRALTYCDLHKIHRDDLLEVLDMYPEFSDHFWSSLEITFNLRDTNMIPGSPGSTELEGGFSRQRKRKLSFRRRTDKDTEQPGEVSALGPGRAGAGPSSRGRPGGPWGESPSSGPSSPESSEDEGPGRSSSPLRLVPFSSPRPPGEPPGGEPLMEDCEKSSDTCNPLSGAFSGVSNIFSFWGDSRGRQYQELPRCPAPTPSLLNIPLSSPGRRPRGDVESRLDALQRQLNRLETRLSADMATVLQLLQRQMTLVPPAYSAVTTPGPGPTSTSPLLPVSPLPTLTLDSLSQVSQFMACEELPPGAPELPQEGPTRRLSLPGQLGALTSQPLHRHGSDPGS
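Further: peak tail current of the secondary pulse compared with the same well before compound.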

| SMILES | hERG current change (%, negative = inhibition) at 10uM [%] |
| --- | --- |
| CCN(C(=O)COC(=O)CCC(=O)c1cccs1)c1c(N)n(Cc2ccccc2)c(=O)[nH]c1=O | -4.97 |
| CC(C)n1cc(CN2CCC(C(=O)Nc3ccc(Oc4ccccc4F)cc3)CC2)cn1 | -76.1 |
| COc1ccc(CCC(=O)Nc2ccc(N3CCOCC3)cc2)cc1 | -12.9 |
| COc1ccc(/C=C/CN2CCCC(CO)(Cc3cccc(Cl)c3)C2)cc1 (stereo not shown) | -50.8 |
| COc1cc(/C=N/NC(=O)CCN2CCCCC2)ccc1O | -12 |
| CN(C)CCCNCCCNC(=O)/C=N/O | 10.2 |
| CCOc1ccccc1NC(=O)C(c1ccccc1)N1CCN(C(=O)c2ccco2)CC1 (stereo not shown) | -57.7 |
| CCCn1nc(C(=O)OCC(=O)Nc2cccc(OC)c2)c2ccccc2c1=O | 3.96 |
| O=C(C1CCN(c2ncnc3c2nc2n3CCCCC2)CC1)N1CCCCC1 | 16 |
| CN(C)Cc1nnnn1-c1cccc(-n2nnnc2CN(C)C)c1 | 12.3 |
| COc1ccc2[nH]c(=O)c(CN(CCCN(C)C)C(=O)Nc3ccc(F)cc3)cc2c1 | -65.7 |
| Cc1cc(S(=O)(=O)Nc2ccc(C(=O)NCCCN3CCCC3=O)cc2)ccc1F | 8.37 |
| c1ccc2c(c1)CCN(Cc1nnnn1Cc1ccc3c(c1)OCO3)C2 | -3.1 |
| Cc1cccnc1NC(=O)Cn1c(=O)oc2ccccc21 | 23 |
| CSc1ccc(-c2sc(Nc3ccccc3)n[n+]2-c2ccc(F)cc2)cc1.[Cl-] | 1.55 |
| CCOc1ccc(/C(O)=C2/C(=O)C(=O)N(CCN(C)C)C2c2ccccc2)cc1Cl (stereo not shown) | -5.2 |
| COc1ccc(NC(=O)c2cccc(C#N)c2)cc1NS(=O)(=O)c1ccc(F)cc1 | 8.63 |
| CC(C)(C)c1ccc(C(=O)NCCC(=O)NCc2ccco2)cc1 | -36.1 |
| C=CCN(CC=C)S(=O)(=O)c1ccc(NC(=S)NC(=O)/C=C/c2ccc(C)cc2)cc1 | 6.12 |
| Cc1ccc(N2C(=O)NC(=O)/C(=C\c3ccoc3)C2=O)cc1 | 22 |

| SMILES | hERG current change (%, negative = inhibition) at 10uM [%] |
| --- | --- |
| Cc1ccc(NC(=O)CN2c3cccc4cccc(c34)S2(=O)=O)cc1S(=O)(=O)N1CCOCC1 | 0.358 |
| CC1Cc2ccccc2N1S(=O)(=O)c1cccc(C(=O)NCc2ccncc2)c1 (stereo not shown) | -34.9 |
| COC(=O)CSc1nnc(SCc2ccccc2)s1 | 7.89 |
| O=C1OCC/C1=C\c1ccc(O)cc1 | 12.3 |
| COc1ccc(S(=O)(=O)N2CCCCCC2)cc1C(=O)N1CCN(c2ccccc2C)CC1 | -48 |
| COc1ccc(-c2noc(CN(C(=O)c3cccs3)C(C)C)n2)cc1 | -28.6 |
| CCOC(=O)c1c(C)[nH]c(C)c1S(=O)(=O)N1CCCCC1 | 15.9 |
| CCCCNCCOc1ccccc1-c1ccccc1.O=C(O)C(=O)O | -28.2 |
| COC(=O)C1C2C=CC3(CN(c4cccc(Cl)c4)C(=O)C13)O2 (stereo not shown) | 2.49 |
| CCCn1c(=NC(=O)c2c(-c3c(F)cccc3Cl)noc2C)c(C(=O)OCC)cc2c(=O)n3ccccc3nc21 | 5.26 |
| CCCCCc1c(O)nc(SCCN(CC)CC)[nH]c1=O.Cl | 9.87 |
| CN(Cc1nc2ccccc2c(=O)[nH]1)CC(O)COCc1ccco1 (stereo not shown) | -13.9 |
| COc1ccc(C(=O)N/C(=C\c2cn(C)c3ccccc23)C(=O)N2CCN(C)CC2)cc1 | -7.61 |
| O=C(CN1CCC(c2nc3ccccc3s2)CC1)NCc1ccccc1 | -67.5 |
| Cl.OCCN1CCN(CC/C=C2/c3ccccc3Sc3ccc(C(F)(F)F)cc32)CC1 | -47.1 |
| Cc1[nH]n(-c2ccc([N+](=O)[O-])cc2)c(=O)c1C=NCC1CCCO1 (stereo not shown) | 0.91 |
| Cc1cc(OCc2cc(C(=O)N(C)CCCN3CCOCC3)no2)cc(C)c1Cl | -58 |
| Cc1csc(=O)n1CC(=O)OCc1nnc(-c2ccc(Cl)cc2)o1 | -2.32 |
| O=C(CN1CCCN(S(=O)(=O)c2ccc(F)cc2)CC1)Nc1cccc(F)c1 | -50.3 |
| O=C(NC1CCN(CCc2c[nH]c3ccccc23)CC1)c1ccccc1 | -71.7 |

| SMILES | hERG current change (%, negative = inhibition) at 10uM [%] |
| --- | --- |
| COc1ccc(OC)c(-c2nnc(SCC(=O)NC3CCCCC3)o2)c1 | -59.8 |
| O=C(NC(=S)NC1CCCCCCCCCCC1)c1cccnc1 | -4.46 |
| Cc1ccc(Oc2ncnc(N)c2[N+](=O)[O-])cc1C | 31.8 |
| O=C(Nc1ccc(Cl)cc1)c1cccc(S(=O)(=O)Nc2ccccn2)c1 | -6.23 |
| COc1cccc(C2C(C#N)=C(N)Oc3cc(C)[nH]c(=O)c32)c1OC (stereo not shown) | -10.4 |
| CC(=O)c1cccc(NC(=O)c2ccc3ccccc3c2)c1 | 6.07 |
| CCOC(=O)N1CCN(C(=O)c2cccn3c(=O)c4cc(Br)ccc4nc23)CC1 | -68.2 |
| Nc1nc(-c2ccc3c(c2)NC(=O)CO3)cs1 | 15.5 |
| O=C(c1ccco1)n1nc(-c2ccccc2)nc1SCc1ccccc1 | 3.93 |
| COC(=O)c1ccccc1OCCCN(C)C.O=C(O)C(=O)O | -17.4 |
| COC(=O)c1ccc(COC(=O)c2c(C)nn(Cc3ccccc3Cl)c2Cl)o1 | 10.9 |
| O=C(Cc1ccc(-c2ccccc2)cc1)NCCN1CCOCC1 | 0.566 |
| Cc1ccc(Cn2c(N3CCN(C)CC3)nc3c2c(=O)[nH]c(=O)n3C)cc1 | -14.9 |
| CC(C)NC(=NCc1ccc(Cl)cc1Cl)Nc1ccccc1 | -53 |
| CC(Sc1nncn1C)C(=O)Nc1ccccc1-c1ccccc1 (stereo not shown) | 8.27 |
| Cl.O=C(COc1ccccc1)N1CCN(CC(O)COc2ccccc2)CC1 (stereo not shown) | -50.8 |
| COc1ccc(NC(=S)N(C(C)C)C2CCN(C(C)C)CC2)cc1Cl | 0.307 |
| Cc1ccc(-c2nc3ccccc3c(=O)n2-c2ccc(O)cc2)cc1 | -3.92 |
